We go through 9 compounds from PubChem BioAssay (NCI).

Test systems include NCI-H23 lung; NCI-H226 lung; NCI-H322M lung; HOP-62 NSCLC; NCI-H460 lung; NCI-H522 lung; A549/ATCC NSCLC; 786-0 renal; COLO 205 colon; DU-145 prostate; K-562 leukemia; MALME-3M melanoma; MDA-MB-231 breast; RXF 393 renal; SF-268 CNS; SF-295 CNS; SF-539 CNS; UACC-257 melanoma; M14 melanoma.
Assay in all cases: NCI-60 one-dose screen, 48 h (100 = growth as untreated, 0 = no growth, -100 = all killed)
Holding throughout (conditions): 10 µM unless noted

About 83,000 compounds went through this panel and 20% of them were active in at least one assay; those are over-represented in the sample as a whole.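 Method: cells in 96-well plates; compound added at one concentration; 48 h incubation; percent growth measured; values under 10 scored active.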 A number with no mark means an inactive call. The source made the active and inactive calls.

Turning to `CCSCC1CC(O)(c2ccccc2)C(c2ccccc2)C(c2ccc(F)cc2)O1` (stereo unspecified), the growth is -6.5% (active) in the assay with NCI-H23 lung; -4.42% (active) in the assay on NCI-H226 lung; 3.59% (active) in the assay on NCI-H322M lung; -13.3% (active) in the assay with HOP-62 NSCLC; -16.3% (active) in the assay on NCI-H460 lung; 10.6% in the assay on NCI-H522 lung. The growth was 3.27% (active) in the assay on A549/ATCC NSCLC; -49.5% (active) in the assay on 786-0 renal; -70.2% (active) in the assay with COLO 205 colon; 3.1% (active) in the assay on DU-145 prostate; 7.77% (active) in the assay on K-562 leukemia; -37.6% (active) in the assay with MALME-3M melanoma. Besides, the growth was -8.82% (active) in the assay with MDA-MB-231 breast; -12.4% (active) in the assay on RXF 393 renal; 1.85% (active) in the assay with SF-268 CNS; -22.4% (active) in the assay with SF-295 CNS; 4.38% (active) in the assay on SF-539 CNS; 4.92% (active) in the assay with UACC-257 melanoma. In the assay with M14 melanoma, the growth is -45.8% (active).
Consider `COc1cc(C2CC(c3ccc(Cl)cc3)=NN2C(C)=O)ccc1Oc1ccnc2cc(Cl)ccc12` (stereo unspecified), for which the growth was 64.1% with NCI-H23 lung; 19.5% in the assay with NCI-H226 lung; 53.3% with NCI-H322M lung; 23.1% in the assay with HOP-62 NSCLC; 30.8% with NCI-H460 lung; 40.9% with NCI-H522 lung. For the same compound, the growth was 42.6% in the assay on A549/ATCC NSCLC; 33.6% in the assay on 786-0 renal; 26.2% in the assay on COLO 205 colon; 36.6% with DU-145 prostate; 65.3% in the assay with K-562 leukemia; 53.9% in the assay on MALME-3M melanoma. Moreover, the growth is 36.1% with MDA-MB-231 breast; 46.1% in the assay with RXF 393 renal; 57.5% with SF-268 CNS; 18.3% in the assay with SF-295 CNS; 40.2% in the assay with SF-539 CNS; 68.5% in the assay with UACC-257 melanoma. Besides, in the assay on M14 melanoma, the growth is 79.9%.
Turning to `COc1cc([N+](=O)[O-])cc(OC)c1OC`, the growth in the assay with NCI-H23 lung is 107%; in the assay with NCI-H226 lung it was 112%; with NCI-H322M lung, 109%; in the assay with HOP-62 NSCLC, 110%; in the assay on NCI-H460 lung, 109%; with NCI-H522 lung, 83.8%. Besides, the growth with A549/ATCC NSCLC is 110%; in the assay on 786-0 renal, 104%; in the assay with COLO 205 colon it was 127%; in the assay with DU-145 prostate it was 115%; in the assay on K-562 leukemia it was 101%; with MALME-3M melanoma, 97.8%. For the same compound, the growth was 112% with MDA-MB-231 breast; 124% in the assay on RXF 393 renal; 110% in the assay on SF-268 CNS; 110% in the assay with SF-295 CNS; 114% with SF-539 CNS; 114% in the assay on UACC-257 melanoma. In the assay on M14 melanoma, the growth was 108%.
As for `CC(C)CC(=O)C(CCc1ccccn1)C(C)C` (stereo unspecified), the growth is 98.4% in the assay with NCI-H23 lung; 97.9% in the assay on NCI-H226 lung; 116% in the assay on NCI-H322M lung; 112% with HOP-62 NSCLC; 107% in the assay on NCI-H460 lung; 95.3% with NCI-H522 lung. Also, the growth is 93.9% in the assay with A549/ATCC NSCLC; 105% with 786-0 renal; 130% in the assay on COLO 205 colon; 111% in the assay on DU-145 prostate; 107% in the assay with K-562 leukemia; 109% in the assay on MALME-3M melanoma. In addition, the growth was 108% with MDA-MB-231 breast; 124% in the assay on RXF 393 renal; 103% with SF-268 CNS; 95.2% with SF-295 CNS; 106% in the assay on SF-539 CNS; 92.4% in the assay on UACC-257 melanoma. For the same compound, the growth with M14 melanoma is 105%.
With `C=C1C(=O)O[C@H]2[C@H]1CC/C(COC(=O)NCc1ccc(Cn3c(=O)sn(CCCl)c3=O)cc1)=C\CC[C@@]1(C)O[C@@H]21`, the growth in the assay with NCI-H23 lung is 103%; in the assay with NCI-H226 lung it was 79.8%; in the assay with NCI-H322M lung, 95.1%; in the assay with HOP-62 NSCLC it was 75.3%; with NCI-H460 lung, 97.8%; with NCI-H522 lung, -68% (active). The growth in the assay with A549/ATCC NSCLC was 86%; with 786-0 renal, 32.4%; in the assay on COLO 205 colon it was -48.1% (active); in the assay with DU-145 prostate, 36.9%; in the assay on K-562 leukemia, -13% (active); in the assay with MALME-3M melanoma it was -28.3% (active). In addition, the growth is 73.5% in the assay on MDA-MB-231 breast; 5.98% (active) in the assay on RXF 393 renal; 85.2% with SF-268 CNS; 107% in the assay on SF-295 CNS; 83.1% in the assay with SF-539 CNS; 49.8% in the assay on UACC-257 melanoma. Moreover, in the assay on M14 melanoma, the growth was 29.5%.
Turning to `O/N=C1\c2ccccc2-c2ccc(Br)cc21`, the growth was 96.1% in the assay with NCI-H23 lung; 103% with NCI-H226 lung; 101% in the assay on NCI-H322M lung; 113% with HOP-62 NSCLC; 106% with NCI-H460 lung; 95.8% with NCI-H522 lung. The growth in the assay on A549/ATCC NSCLC was 97.4%; in the assay on 786-0 renal, 98.6%; in the assay with COLO 205 colon, 136%; in the assay with DU-145 prostate it was 110%; in the assay with K-562 leukemia it was 98.7%; in the assay with MALME-3M melanoma, 103%. The growth in the assay with MDA-MB-231 breast is 107%; in the assay with RXF 393 renal, 116%; in the assay with SF-268 CNS, 102%; in the assay with SF-295 CNS, 99.2%; in the assay with SF-539 CNS, 97.8%; in the assay with UACC-257 melanoma, 106%. Further, the growth with M14 melanoma was 129%.
Regarding `CN1C2CCC1/C(=C\c1ccc(F)cc1)C(=O)/C2=C/c1ccc(F)cc1`, the growth is 47.9% with NCI-H23 lung; 55.6% with NCI-H226 lung; 50.3% with NCI-H322M lung; 76.7% with HOP-62 NSCLC; 14.1% with NCI-H460 lung; 34.4% with NCI-H522 lung. Moreover, the growth in the assay with A549/ATCC NSCLC is 36.6%; in the assay on 786-0 renal, 43.8%; in the assay with COLO 205 colon, 14.8%; in the assay with DU-145 prostate, 9.38% (active); in the assay on K-562 leukemia, 16.2%; in the assay with MALME-3M melanoma, 61.7%. The growth was 53.7% in the assay on MDA-MB-231 breast; 66.2% in the assay on RXF 393 renal; 63% with SF-268 CNS; 72% in the assay with SF-295 CNS; 73.6% in the assay with SF-539 CNS; 25.8% in the assay with UACC-257 melanoma. For the same compound, the growth in the assay with M14 melanoma is 41.2%.
As to `CC1OC(n2c3ccccc3c3c4c(c5c6ccccc6[nH]c5c32)C(=O)N(CCN2CCOCC2)C4=O)CC(O)C1O` (stereo unspecified), the growth in the assay on NCI-H23 lung was 16.3%; in the assay with NCI-H226 lung, 17%; in the assay with NCI-H322M lung, 59.1%; with HOP-62 NSCLC it was -5.89% (active); with NCI-H460 lung, 3.35% (active); with NCI-H522 lung, 10.6%. The growth was 12.2% in the assay on A549/ATCC NSCLC; 6.66% (active) with 786-0 renal; 20% in the assay on COLO 205 colon; 18.1% in the assay on DU-145 prostate; 18.4% with K-562 leukemia; 49.1% in the assay with MALME-3M melanoma. The growth was 74.5% with MDA-MB-231 breast; 33.4% with RXF 393 renal; 29.8% with SF-268 CNS; 6.46% (active) in the assay with SF-295 CNS; 8.58% (active) in the assay on SF-539 CNS; 31.8% with UACC-257 melanoma. For the same compound, the growth in the assay on M14 melanoma is 6.29% (active).
In the case of `CCOC(=O)CCN(CCC(=O)OCC)c1ccccc1`, the growth was 101% in the assay on NCI-H23 lung; 98.4% in the assay with NCI-H226 lung; 110% in the assay on NCI-H322M lung; 86% in the assay on HOP-62 NSCLC; 111% with NCI-H460 lung; 89.8% in the assay on NCI-H522 lung. Also, the growth in the assay on A549/ATCC NSCLC was 99.6%; with 786-0 renal, 105%; in the assay with COLO 205 colon it was 93.7%; in the assay with DU-145 prostate it was 111%; in the assay with K-562 leukemia it was 121%; in the assay on MALME-3M melanoma, 120%. Further, the growth is 111% in the assay with MDA-MB-231 breast; 81.3% with RXF 393 renal; 93.6% in the assay on SF-268 CNS; 107% with SF-295 CNS; 92.4% in the assay with SF-539 CNS; 96.4% in the assay with UACC-257 melanoma. Moreover, the growth in the assay with M14 melanoma was 86.6%.
